Measured values taken from PubChem BioAssay (NCI).
The panel holds about 83,000 compounds, 20% with a hit somewhere; the sample as a whole holds those more often.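 A percent growth of 40 corresponds to 60% growth inhibition; 0 means no net growth; -100 means all cells died. Active threshold: below 10.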 Calls of active or inactive are those of the source.

How the values were obtained:
Assay in all cases: NCI-60 one-dose screen, 48 h (100 = growth as untreated, 0 = no growth, -100 = all killed)
Conditions in all cases: 10 µM unless noted
SR leukemia = system: SR leukemia
RPMI-8226 leukemia = system: RPMI-8226 leukemia
OVCAR-8 ovarian = system: OVCAR-8 ovarian
OVCAR-5 ovarian = system: OVCAR-5 ovarian
OVCAR-4 ovarian = system: OVCAR-4 ovarian
SK-OV-3 ovarian = system: SK-OV-3 ovarian
IGROV1 ovarian = system: IGROV1 ovarian
OVCAR-3 ovarian = system: OVCAR-3 ovarian
HS 578T breast = system: HS 578T breast
NCI/ADR-RES ovarian = system: NCI/ADR-RES ovarian
T-47D breast = system: T-47D breast
BT-549 breast = system: BT-549 breast
MDA-MB-435 melanoma = system: MDA-MB-435 melanoma
SW-620 colon = system: SW-620 colon
MCF7 breast = system: MCF7 breast
HCT-116 colon = system: HCT-116 colon
HCC-2998 colon = system: HCC-2998 colon
KM12 colon = system: KM12 colon

Measured: growth

CSCCC(NC(=O)c1ccccc1)C(=O)N/N=C1\S/C(=C/c2ccc(Cl)cc2)C(=O)N1C (stereo not given)
inactive: SR leukemia 38.2% | RPMI-8226 leukemia 49.9% | OVCAR-8 ovarian 71.1% | OVCAR-5 ovarian 94.5% | OVCAR-4 ovarian 88.8% | SK-OV-3 ovarian 84.5% | IGROV1 ovarian 95.7% | OVCAR-3 ovarian 108% | HS 578T breast 80.5% | NCI/ADR-RES ovarian 96.7% | T-47D breast 82.9% | BT-549 breast 87.3% | MDA-MB-435 melanoma 86.2% | SW-620 colon 93.5% | MCF7 breast 83.9% | HCT-116 colon 55.2% | HCC-2998 colon 96.7% | KM12 colon 88.9%

CCN1CCN(CC(=O)Nc2nc3ccc(NCc4ccc(Br)cc4)cc3s2)CC1
inactive: RPMI-8226 leukemia 41.8% | OVCAR-8 ovarian 81.8% | OVCAR-5 ovarian 76% | OVCAR-4 ovarian 72.9% | SK-OV-3 ovarian 90% | IGROV1 ovarian 86.8% | OVCAR-3 ovarian 57.2% | HS 578T breast 81.3% | NCI/ADR-RES ovarian 79.3% | T-47D breast 48.1% | BT-549 breast 85.7% | MCF7 breast 10.3% | HCT-116 colon 17.8% | HCC-2998 colon 62.6% | KM12 colon 52.8%
active: SR leukemia 0.987% | MDA-MB-435 melanoma -6.35% | SW-620 colon 5.94%

C#Cc1cccc(Oc2ccc(NC(=O)CCl)cc2)c1
inactive: SR leukemia 13% [8.25 µM] | RPMI-8226 leukemia 23.9% [8.25 µM] | OVCAR-8 ovarian 31.4% [8.25 µM] | OVCAR-5 ovarian 74.3% [8.25 µM] | SK-OV-3 ovarian 98.9% [8.25 µM] | HS 578T breast 80.7% [8.25 µM] | NCI/ADR-RES ovarian 71.1% [8.25 µM] | T-47D breast 53.9% [8.25 µM] | BT-549 breast 38.7% [8.25 µM] | MDA-MB-435 melanoma 31.7% [8.25 µM] | SW-620 colon 15.9% [8.25 µM] | MCF7 breast 13.5% [8.25 µM] | HCC-2998 colon 83% [8.25 µM] | KM12 colon 64.2% [8.25 µM]
active: OVCAR-4 ovarian 7.96% [8.25 µM] | IGROV1 ovarian -71.6% [8.25 µM] | OVCAR-3 ovarian -76.8% [8.25 µM] | HCT-116 colon -0.801% [8.25 µM]

O=C1NC(=O)c2c1c1c3ccccc3[nH]c1c1oc3cc(Br)ccc3c21
inactive: SR leukemia 24.4% | RPMI-8226 leukemia 63.1% | OVCAR-8 ovarian 81.8% | OVCAR-5 ovarian 98.9% | OVCAR-4 ovarian 77.4% | SK-OV-3 ovarian 93.8% | IGROV1 ovarian 36.2% | OVCAR-3 ovarian 89.9% | HS 578T breast 77.3% | NCI/ADR-RES ovarian 77.3% | T-47D breast 28.1% | BT-549 breast 81.3% | MDA-MB-435 melanoma 76.6% | SW-620 colon 51.5% | MCF7 breast 36.2% | HCT-116 colon 65.1% | HCC-2998 colon 99.7% | KM12 colon 64.4%

Nc1c(C(=O)Nc2ccncc2)sc2nc3c(cc12)CCCCC3
inactive: SR leukemia 43.6% | RPMI-8226 leukemia 47.2% | OVCAR-8 ovarian 65.2% | OVCAR-5 ovarian 83.4% | OVCAR-4 ovarian 55.8% | SK-OV-3 ovarian 75.8% | IGROV1 ovarian 98.9% | OVCAR-3 ovarian 88.9% | HS 578T breast 85.1% | NCI/ADR-RES ovarian 75.5% | T-47D breast 25.7% | BT-549 breast 50.4% | MDA-MB-435 melanoma 67% | SW-620 colon 105% | MCF7 breast 58.5% | HCT-116 colon 66.4% | HCC-2998 colon 85.3% | KM12 colon 75.6%

Cc1ccc2[nH]c(-c3ccc(S(C)(=O)=O)cc3)c(/C=N/N=C(N)N)c2c1
active: MDA-MB-435 melanoma -21.9%
inactive: SR leukemia 24.4% | RPMI-8226 leukemia 39.2% | OVCAR-8 ovarian 58.4% | OVCAR-5 ovarian 101% | OVCAR-4 ovarian 90.7% | SK-OV-3 ovarian 57.7% | IGROV1 ovarian 76.2% | OVCAR-3 ovarian 27.6% | HS 578T breast 50.5% | NCI/ADR-RES ovarian 49.4% | T-47D breast 67.8% | BT-549 breast 76.9% | SW-620 colon 36.4% | MCF7 breast 64.6% | HCT-116 colon 24.4% | HCC-2998 colon 74% | KM12 colon 46.1%

CCC(CC)(N(CC(=O)O)CC(=O)O)C(CC)(CC)N(CC(=O)O)CC(=O)O
inactive: SR leukemia 93.7% | RPMI-8226 leukemia 82.7% | OVCAR-8 ovarian 101% | OVCAR-5 ovarian 117% | OVCAR-4 ovarian 101% | SK-OV-3 ovarian 104% | IGROV1 ovarian 116% | OVCAR-3 ovarian 121% | HS 578T breast 118% | NCI/ADR-RES ovarian 107% | T-47D breast 96.3% | BT-549 breast 117% | MDA-MB-435 melanoma 126% | SW-620 colon 112% | MCF7 breast 100% | HCT-116 colon 110% | HCC-2998 colon 98.1% | KM12 colon 120%

COP(=O)(OC)c1nnn(-c2cccc([N+](=O)[O-])c2)c1C
inactive: SR leukemia 104% | RPMI-8226 leukemia 103% | OVCAR-8 ovarian 101% | OVCAR-5 ovarian 104% | OVCAR-4 ovarian 103% | SK-OV-3 ovarian 123% | IGROV1 ovarian 110% | OVCAR-3 ovarian 111% | HS 578T breast 102% | NCI/ADR-RES ovarian 103% | T-47D breast 99.4% | BT-549 breast 105% | MDA-MB-435 melanoma 108% | SW-620 colon 100% | MCF7 breast 97.9% | HCT-116 colon 105% | HCC-2998 colon 110% | KM12 colon 105%

CC12CCC(/C(=C/NNc3ccc([N+](=O)[O-])cc3[N+](=O)[O-])C1=O)C2(C)C (stereo not given)
inactive: SR leukemia 56.5% | RPMI-8226 leukemia 73.8% | OVCAR-8 ovarian 72.7% | OVCAR-5 ovarian 74.5% | OVCAR-4 ovarian 74.2% | SK-OV-3 ovarian 89.6% | IGROV1 ovarian 68.6% | OVCAR-3 ovarian 87.4% | HS 578T breast 110% | NCI/ADR-RES ovarian 76.5% | T-47D breast 56.8% | BT-549 breast 69.4% | MDA-MB-435 melanoma 70.5% | SW-620 colon 64.8% | MCF7 breast 50.6% | HCT-116 colon 50.7% | HCC-2998 colon 93.4% | KM12 colon 90.7%

N#CCC1=NC(c2cccs2)=Nc2ccccc2S1
inactive: SR leukemia 91.5% | RPMI-8226 leukemia 65.7% | OVCAR-8 ovarian 95.9% | OVCAR-5 ovarian 86.6% | OVCAR-4 ovarian 93.8% | SK-OV-3 ovarian 76.4% | IGROV1 ovarian 86.4% | OVCAR-3 ovarian 95.3% | HS 578T breast 96.2% | NCI/ADR-RES ovarian 98% | T-47D breast 69.7% | BT-549 breast 86.6% | MDA-MB-435 melanoma 105% | SW-620 colon 97.8% | MCF7 breast 96.8% | HCT-116 colon 80.8% | HCC-2998 colon 92.5% | KM12 colon 94.9%
